Whole data set: some 68,000 sequences, median “fluorescence intensity (a.u.)” near 9,100, cut for the highest 2% near 16,000. This is one part of a sample in which the highest values are shown more often than they occur.

Results on 23 sequences are retold here after paper PMC7819943, “Rice protein-binding microarrays: a tool to detect cis-acting elements near promoter regions in rice”.

OsWRKY34, sequence (Q0JBA9 entry or part of it): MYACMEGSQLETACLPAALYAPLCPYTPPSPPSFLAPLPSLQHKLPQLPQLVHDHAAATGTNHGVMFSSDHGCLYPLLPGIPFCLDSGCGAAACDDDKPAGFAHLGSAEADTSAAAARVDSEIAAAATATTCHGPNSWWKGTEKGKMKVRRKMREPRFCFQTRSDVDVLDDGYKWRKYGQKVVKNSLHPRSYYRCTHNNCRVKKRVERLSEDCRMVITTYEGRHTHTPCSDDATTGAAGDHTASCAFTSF

The test addresses OsWRKY34 (Oryza sativa, UniProt Q0JBA9 1-250). The experiment in a line: protein-binding microarray (RPBM); PBS, 2% BSA, 51.3 ng/ul salmon testes DNA, 50 uM zinc acetate, 200 nM TF, 25 C, 1 h; high values mean tight binding. The conditions noted are these: protein: recombinant; tags: N-terminal polyhistidine and DsRed monomer fusion (pET32a); label: CyDye5-dUTP incorporated in the synthesized complementary strand; 3' TTTTT single-stranded linker to array surface; dsDNA, one strand shown. An outline of the steps:
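Transcription factors, each fused N-terminally to a polyhistidine tag and DsRed, were expressed in E. coli BL21-CodonPlus and purified on Ni–NTA. A custom Agilent array was made double-stranded by primer extension with Cy5-dUTP and blocked with 2% BSA. It was incubated with 200 nM protein in PBS, 2% BSA, salmon testes DNA and 50 µM zinc acetate at 25 °C for 1 h, then washed. The binding signal is per-feature fluorescence intensity (arbitrary units) read on an Axon 4000B scanner.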
Consider “CCCATTATTTTTTATACCTTTATTTATCTTCTGTGTTTTTCGGAGTCACCTAGTGCAG”, for which the binding signal was 13500 fluorescence intensity (a.u.).

“CGTGGAGAGGATTTGAGTGCCTTTTTTGGAGTTTGAGGGGCGGAGTCACCTAGTGCAG”: the binding signal is 9570 fluorescence intensity (a.u.).

“CGTCTCCGCCGCTGCTTGAATCTGCCGCCACCATCACCGCCGGAGTCACCTAGTGCAG”: the binding signal is 8910 fluorescence intensity (a.u.).

“GTAGTCATTCACGTGTTCCTCTTCTCCAGTACTAGTAGCTCGGAGTCACCTAGTGCAG”: the binding signal was 9710 fluorescence intensity (a.u.).

Regarding “TATATATATATATATATATGTGTGTGTGTGTGTGTATGGTCGGAGTCACCTAGTGCAG”, the binding signal is 9770 fluorescence intensity (a.u.).

As for “GTCAAACATGTGCTAAAAAGTCAACAGTGTCAAACATTTCCGGAGTCACCTAGTGCAG”, the binding signal is 9540 fluorescence intensity (a.u.).

With “GGTTTCGGTCTCGGTTTTTTCGGTTCGGTTCTTCGGTTCGCGGAGTCACCTAGTGCAG”, the binding signal was 9660 fluorescence intensity (a.u.).

On to “ATGGGTTGGTAGAGGGGAGGGAACGCGCGACGGTGGCGAGCGGAGTCACCTAGTGCAG”, for which the binding signal was 8740 fluorescence intensity (a.u.).

Consider “GTTTCATTGAGATGGTGTCGACGTGGCGGCGTTGACTTAGCGGAGTCACCTAGTGCAG”, for which the binding signal is 10700 fluorescence intensity (a.u.).

Turning to “TCTGTCTATCCTTTGTAAAGTCACTTGCCCTTGCATTACTCGGAGTCACCTAGTGCAG”, the binding signal was 16500 fluorescence intensity (a.u.).

As for “CTGCTGCGAGGGTGGGTGTTGCTTGTACCGGGCGGGGATGCGGAGTCACCTAGTGCAG”, the binding signal was 20300 fluorescence intensity (a.u.).

For “ATCTGTTCGTGGGTTGCTTGCTCAGTCGACCAATCGTTGACGGAGTCACCTAGTGCAG”, the binding signal is 19200 fluorescence intensity (a.u.).

Turning to “GGCGGCCAGATCCGGGGCTGGGGAGGCGACGGCGGCGGGGCGGAGTCACCTAGTGCAG”, the binding signal was 8710 fluorescence intensity (a.u.).

On to “GCCTATTTTTTCGTACGGAGTTGGCTTGTAGTAGTTGCATCGGAGTCACCTAGTGCAG”, for which the binding signal is 8950 fluorescence intensity (a.u.).

For “GTGTGTGCCTCCTTTTCTCTTCTTCAGTTTTCAACTCAAACGGAGTCACCTAGTGCAG”, the binding signal is 9440 fluorescence intensity (a.u.).

As to “CTAATGGTTCTGATCGCCGTGCCTAACCCTAGCCCCATATCGGAGTCACCTAGTGCAG”, the binding signal was 8400 fluorescence intensity (a.u.).

Consider “GGCTGCTATATTGACCTTGCTCTTATTCCTTCATTCAATTCGGAGTCACCTAGTGCAG”, for which the binding signal is 10500 fluorescence intensity (a.u.).

Turning to “CTCAGTATTGGGTTGGGTGGTGGTGGCGGCGGTGGCAGTGCGGAGTCACCTAGTGCAG”, the binding signal was 13700 fluorescence intensity (a.u.).

As for “ACCGTGTTGCTGCCTGGTGCTCGCTTTGTTCGTAGGCCTTCGGAGTCACCTAGTGCAG”, the binding signal was 8520 fluorescence intensity (a.u.).

On to “CAGTGTATATTTCAGTGTATATTTGGTAGATTTGGTAGTACGGAGTCACCTAGTGCAG”, for which the binding signal was 8310 fluorescence intensity (a.u.).

Turning to “GTCGGCGTCGGCGTCGGCGTCGGCGGGCGGGAGGCGGGAGCGGAGTCACCTAGTGCAG”, the binding signal is 8650 fluorescence intensity (a.u.).

As to “CTTTTCTTTTCAATTTTTTGAGCGTTGACCATACTTAAATCGGAGTCACCTAGTGCAG”, the binding signal was 14800 fluorescence intensity (a.u.).

For the sequence “CATGTGTGGTGAGCATATTTGTTTGTACTGTTGTATTTTACGGAGTCACCTAGTGCAG”, the binding signal was 9560 fluorescence intensity (a.u.).
